The text below walks through data of ChEMBL document CHEMBL4513216, “Probing the Open Global Health Chemical Diversity Library for Multistage-Active Starting Points for Next-Generation Antimalarials” (ACS Infect Dis, 2020).

The whole screen tested about 69,000 compounds, of which about 8,600 (12%) showed an effect of 50% or more. The full list was thinned out, with strong results kept by preference.

For this assay, the system named is Plasmodium berghei. The experiment in a line: Screen against P. berghei liver stage (PbLuc), transformed with Luciferase, at 10uM. In kind it is functional, HepG2. The settings on record: tested at 10 uM.
For the compound `CCc1nnc2n1CCN(C=C1NN=C(c3occc3C)O1)C2`, the INHIBITION is given as 11.2%.

In the case of `CCCSc1nn(CCN(C)C)c2nc3sc(C)c(CC)c3c(=O)n12`, the INHIBITION turned out to be 88.1%. In the case of `O=C(c1cc(Br)ccc1-n1cnnn1)N1CCCC1`, the INHIBITION amounted to 28.6%. Then `Clc1ccc(OCCCN2CCOC(Cn3cncn3)C2)cc1` (configuration not stated), with 66.2%; and `CS(=O)(=O)CCCSc1n[nH]c(-c2ccc3c(c2)CCC3)n1`, with -18.8%; and `CC(C)n1c(=O)c2ccccc2n(CCCN(C)C)c1=O`, with 28.7%. For the compound `Cc1nn(C)c(Cl)c1C1CCCN1C(=O)CCNc1ncccn1` (configuration not stated), the INHIBITION is listed as -35.7%. For `O=C(Nc1ccc(OC2CCCC2)cc1)C1CCCN1c1nccs1` (configuration not stated), the INHIBITION stood at 2.625%. Turning to `O=C(CC1=CCCCC1)N1CCC(Cn2cc(CCO)nn2)CC1`, the INHIBITION is on record as 58.5%. The figure for `Cc1nc(Nc2cnccn2)cc(C2CCN(c3ncccn3)C2)n1` (configuration not stated) is -17.7%. As to `Cn1cnc2c1CCN(Cc1csc(-c3ccc(F)cc3)n1)C2`, the INHIBITION is reported as -2.522%. The figure for `CCC(=O)N1CCC(NC(=O)c2cccc(-n3ccnc3)c2)C1` (configuration not stated) is 2.43%; for `COc1ccccc1C1=NOC(CC2(C(=O)NCCO)CCOCC2)C1` (configuration not stated) it is 8.72%; for `O=C(NC1CC1)N1CCc2ncc(CN3CCOCC3)n2CC1` it is 15.9%. Turning to `CN(Cc1cc(Br)cn1C)C(=O)Cc1cccnc1`, the INHIBITION is -91.4%.

As for `Cn1nc(Br)c2c(NCCSCCCO)ncnc21`, the INHIBITION was 23.1%. Then `CSCC(CCO)Nc1cccc(C(F)(F)F)n1` (configuration not stated), with 22.8%; and `CC1CCC(NC(=O)c2nn(C)cc2Br)CC1` (configuration not stated), with 65.2%; and `Cc1nn(C)c(C)c1-c1cc(-c2cnn(C)c2C2CC2)c(C#N)c(N)n1`, with 34.5%. Then `COc1ccccc1CC(=O)NS(=O)(=O)c1ccc(NC(C)=O)cc1`, with -14%. The figure for `CC(C)c1n[nH]c(C2CN(C(=O)c3cnccn3)CCO2)n1` (configuration not stated) is 48.4%; for `Cc1nc(C2CCCN(C(=O)c3cc(C)sc3C)C2)no1` (configuration not stated) it is 81.2%.

In the case of `CCC(Nc1ccc(CCN2CCOCC2)cc1)C(N)=O` (configuration not stated), the INHIBITION is -28.8%. In the case of `CN(C)c1cc(CNC(=O)c2cccnc2O)ccn1`, the INHIBITION worked out at 9.64%. For the compound `CN(CCCOc1ccccc1Cl)C(=O)CN1C(=O)CCNC1=O`, the INHIBITION is reported as -44.2%. The figure for `Cn1nnnc1SC1CCCN(c2cccc(F)c2)C1=O` (configuration not stated) is -12.4%; for `O=C(c1c[nH]c(=O)c(Cl)c1)N1CCc2ccccc2C1` it is -29.6%; for `O=C1CNc2ncnc(N3CCN(c4ccccc4F)CC3)c2N1` it is 59%.

With `O=C([C@H]1CN(Cc2nccs2)C[C@H]2OCC[C@@H]12)N1CCCCO1`, the INHIBITION is 22.2%.

Take `COc1cc2nc(C)n(CC(=O)NCCN(C)C)c(=O)c2cc1OC`: the INHIBITION is given as 2.55%. Then `CC(=O)c1ccccc1-c1cc(C(=O)O)cc(S(=O)(=O)NC(C)C)c1`, with -9.2%; and `CCc1cc(CN(C)C(=O)CN2CC(c3ccccc3)CC2=O)on1` (configuration not stated), with 9.91%. The figure for `Cc1nc(N2CCN(C)CC2)ncc1C(=O)N1CC[C@](C)(O)[C@H](C)C1` is -10.2%; for `CNC(=O)NCC(CO)Cc1ccccc1OC(F)(F)F` (configuration not stated) it is 16%; for `Cn1cc(CN2CCC3(C2)CN(Cc2ccsc2)C3)cn1` it is -3.19%. Regarding `COc1ccc(COCC(O)CNC(=O)Cc2ccc(C)cc2)cc1` (configuration not stated), the INHIBITION worked out at 11.2%. Then `CCCc1nnc(N2CCN(C3CCCC3)CC2)o1`, with 26.5%. Then `O=C(CCCc1cccs1)N1CCC(N2CCNC2=O)CC1`, with 70.8%. The figure for `Cc1cnn(C2CN(CC(=O)NCCc3c[nH]c4ccccc34)C2)c1` is 10%; for `O=C(Nc1cccnc1N1CCSCC1)c1ccc2c(c1)OCO2` it is 49.5%.

On to `O=C(O)CC1COCCN1Cc1ccccc1OCCc1ccccc1` (configuration not stated), for which the INHIBITION is on record as 1.95%.

Turning to `Cc1cnc(CC2COCCN(C(=O)c3cncs3)C2)cn1` (configuration not stated), the INHIBITION is on record as 21.5%. Regarding `CN(Cc1cccnc1)C[C@@H]1OC[C@H]2CN(Cc3ccoc3)CC[C@H]21`, the INHIBITION is reported as 2.79%. Turning to `NC(=O)c1cc(C2CCCN(CCOc3cccc(F)c3)C2)n[nH]1` (configuration not stated), the INHIBITION is listed as 43.48%. With `COCCOc1ccccc1CNCC1COC2(CCCC2)O1` (configuration not stated), the INHIBITION turned out to be 81.5%.

For `COc1nn(C)c2c1CCCN(C(=O)c1cccc3cccnc13)C2`, the INHIBITION was found to be 14%. The figure for `CNC(=O)C1Cn2ccnc2C2(CCN(C(=O)c3ccoc3C)CC2)O1` (configuration not stated) is -7.7%; for `CCC(C)C(=O)N(C)Cc1cc(F)ccc1N1CCC(OC)CC1` (configuration not stated) it is 33.7%.

Consider `CCN(CC)c1ccc2ccc(C(=O)O)cn12`, for which the INHIBITION was 39.3%. The figure for `c1cnc(N2C[C@@H]3COC[C@]3(COCC3CCCC3)C2)nc1` is 15.4%; for `Cc1ccc(N2CCCC(NCc3nnc4n3CCCC4)C2=O)cc1` (configuration not stated) it is -76.95%; for `CSC(C)CCN1CCC(n2cc(C3CCCCC3)nn2)CC1` (configuration not stated) it is 67.7%.
